# Screening results (PubChem BioAssay)
# Compounds with a hit are over-represented: about 12% of the library has one in this group of screens.
# HP1b chromo inh: HP1-beta chromodomain-methylated histone interaction inhibition. AID 540317. P83916. 390,000 compounds, 0.56% hits. Potency, µM (highest dose often 114 µM), for inactives: top-dose activity change, negative = inhibition, usual class: inhibitors. AlphaScreen HP1-beta / biotin-H3K9me3 peptide binding; note: nearly all actives have a fitted effect of over 70% in size
#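 AlphaScreen: HP1-beta (50 nM) preformed 30 min with biotin-H3(1-18)K9me3 peptide (50 nM) in PBS pH 7.4, 0.01% Tween-20. Compound added for 30 min at RT, then streptavidin donor/nickel chelate acceptor beads (10 ug/mL) for 30 min.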
# JMJD2A Tudor: blocks the human JMJD2A Tudor domain; O75164; AlphaScreen JMJD2A-Tudor / H3K4me3 peptide binding; Potency, µM (highest dose often 114 µM), for the others: at the highest dose activity change, negative = inhibition, most hits filed as inhibitors; 390,000 compounds, 4.4% hits; AID 504339; note: % is set by controls: 0 for no effect and ±100 for the full control effect; nearly all actives have a fitted effect of over 50% in size
# PLK1 PBD inh: inhibitors of human PLK1 polo-box domain binding; P53350; Plk1 PBD binding of FITC phosphopeptide, fluorescence polarization; Potency, µM, without a hit: max response, negative = inhibition, most hits filed as inhibitors; 360,000 compounds, 2.8% hits; note: series mostly up to about 57 µM; % is set by controls: 0 for no effect and ±100 for the full control effect; nearly all actives have a fitted effect of over 65% in size
# Sfp inh: Sfp phosphopantetheinyl transferase inhibition | Q9F4F7 | Biochemical Sfp PPTase activity, qHTS | 310,000 compounds, 3.5% hits | AID 1490 | Potency, µM, for the others: largest response in the series, negative = inhibition, hits mostly inhibitors;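 note: the enzyme is Sfp with the accession as filed and its product quenches rhodamine fluorescence; 0% = enzyme reaction without inhibitor and -100% = no enzyme wells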
#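 Step 1, compound plus 15 nM Sfp-PPTase, 15 min, room temperature. Step 2, add rhodamine-CoA (5 uM) and BHQ-2-YbbR (12.5 uM). Step 3, read 525/598 nm fluorescence at 0 and 30 min.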
# G9a inh: inhibitors of human histone lysine methyltransferase G9a; G9a H3K9 monomethylation, AlphaScreen, 2 h; Potency, µM (highest dose often 102 µM), for inactives: top-dose activity, negative = inhibition, most hits filed as inhibitors; 350,000 compounds, 8.8% hits; AID 504332; note: % is set by controls: 0 for no effect and ±100 for the full control effect; nearly all actives have a fitted effect of over 75% in size
#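 Quantitative HTS format: methyltransferase activity on a biotin-tagged H3K9 peptide is measured by AlphaScreen, using a rabbit anti-monomethyl-H3K9 antibody with streptavidin donor and anti-IgG acceptor beads. Final levels are 20 nM enzyme, 500 nM peptide, 20 uM SAM; 2 h RT.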
# BAZ2B block: BAZ2B (human) inhibition. Q9UIF8. AlphaScreen BAZ2B-H3K14Ac peptide displacement. Potency, µM (doses to about 114 µM), for inactives: top-dose activity change, negative = inhibition, usual class: inhibitors. 360,000 compounds, 4.4% hits. AID 504333; note: % is set by controls: 0 for no effect and ±100 for the full control effect; nearly all actives have a fitted effect of over 60% in size
#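 Complex of BAZ2B and biotin-H3K14Ac (50 nM apiece) forms over 30 min at RT, then faces library compounds up to 110 uM for another 30 min; AlphaScreen beads added, 20 min dark incubation, luminescence read.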
# An asterisk follows results filed as active; ? = inconclusive; · = no result given; [ ] = remark or other dose. Calls come from the whole dose curve; as a rule, active = well fitted curve in the direction sought with a large enough effect; inconclusive = small, poorly fitted or top-dose-only effect, or another doubt; inactive = no such curve, though single readings can be large; an effect the other way counts as inactive or inconclusive. Potency is the fitted concentration of half-maximal effect.
SMILES,HP1b chromo inh,JMJD2A Tudor,PLK1 PBD inh,Sfp inh,G9a inh,BAZ2B block
O=C(Cn1cnc([N+](=O)[O-])c1)NC1CCCC1,33.0%,-1.4%,-9.9%,5.6%,-11.0%[59 µM],3.2%
O=C1CC(=O)N(Cc2ccco2)C(=O)N1,-78.6%,4.47µM*,6.7µM*,50.1µM*,?,39.8µM*
CCN(Cc1nc2ccccc2c(=O)[nH]1)C(=O)COc1ccccc1Cc1ccccc1,24.6%,-23.9%,3.0%,·,3.7%[0.501 µM],1.1%
CC1CN(C(=S)SCC(=O)c2ccc([N+](=O)[O-])cc2)CC(C)O1 (stereo unspecified),-11.4%,-26.4%,-2.8%,12.2%,14.1µM*,?
CCN(CC)c1ccc(NC(=O)C2CCN(S(=O)(=O)c3cnc[nH]3)CC2)c(C)c1,11.0%,?,·,·,11.2µM*,·
COc1cccc(Cn2c(=O)cnc3cnc(OC)nc32)c1,·,·,·,8.2%,9.1%[0.501 µM],·
CCOc1ccc(NC(=O)N(Cc2c[nH]c3ccccc23)C2CCCCCC2)cc1,32.6%,-18.3%,·,·,5.3%[59 µM],·
CS(=O)(=O)N(CC(=O)NCc1ccccc1)Cc1ccc(Cl)cc1,5.4%,-5.8%,-9.2%,22.2%,13.4%,-4.1%
Cc1c(C2Nc3ccccc3C(=O)N2O)cnn1C (stereo unspecified),73.9%,?,-13.9%,1.2%,10µM*,-14.0%
Cc1cnc(C(=O)OCC(=O)c2cccc3ccccc23)cn1,20.3%,-15.9%,-5.8%,·,44.7µM*,-4.0%
CC(C)=C1C(=O)C(c2ccccc2)=C2CN3C(=O)N(CCc4ccccc4)C(=O)[C@]3(C)[C@H]21,·,·,·,-2.1%,·,·
CCOc1ccc(CCNC(=O)c2oc3c(c2C)-c2[nH]ncc2CC3)cc1OCC,8.4%,-25.9%,-4.7%,4.2%,44.7µM*,-6.2%
CC1CN(CC(O)COC(c2ccccc2)c2ccccc2)CC(C)O1 (stereo unspecified),?,0.891µM*,-9.5%,?,35.5µM*,56.2µM*
CCCC(C)(C)C(=O)N1CCC1(C)C(=O)NS(=O)(=O)c1cccc(Cl)c1 (stereo unspecified),·,·,-4.7%,·,·,·
Cc1c(C(=O)O)cccc1-c1ccc(/C=N/n2cnnc2)o1,-5.6%,89.1µM*,?,5.6%,35.5µM*,79.4µM*
CN1C(=O)NC(c2ccc([N+](=O)[O-])cc2)C2=C1CC(C)(C)CC2=O (stereo unspecified),21.0%,-10.7%,-1.1%,6.0%,9.8%,-10.4%
O=C(NC(=S)N1CCOCC1)c1ccc([N+](=O)[O-])cc1,43.6%,-5.5%,-13.3%,-11.6%,8.91µM*,?
COc1c(Br)cc(/C=N/n2c(-c3ccccc3)n[nH]c2=S)c(O)c1Br,-15.6%,?,?,50.1µM*,·,-8.7%
CCCCCCn1c(=O)n2n(c1=O)[C@@H]1CN(S(=O)(=O)c3ccc(C)cc3)C[C@]1(O)[C@@H](OC(=O)Nc1cccs1)C2,·,·,-29.6%,·,·,·
COC(=O)C1=C(N)OC2=C(C(=O)CC(C)(C)C2)C1c1ccoc1 (stereo unspecified),?,-33.6%[11.4 µM],4.74µM*,17.9%,?,·
CCN1C(=O)/C(=C/c2cn(-c3ccccc3)nc2-c2cccnc2)SC1=S,0.8%,-26.2%,19.3%,·,·,·
Cc1nn(-c2ccccc2)c(OC(=O)c2cccs2)c1S(=O)(=O)c1ccc([N+](=O)[O-])cc1,12.7%,?,-11.0%,16.7%,?,79.4µM*
COc1ccc(-c2nnc(OCc3nc4ccccc4n3C)c3ccccc23)cc1,2.8%,50.1µM*,18.9µM*,3.2%,-1.5%[59 µM],-35.4%
CCC(=O)c1ccc(OCC(=O)OCC(=O)NCC2CCCO2)cc1 (stereo unspecified),44.5%,-8.3%,-11.7%,28.5%,18.2%,0.7%
Cc1ccc(-c2nc3ccccc3nc2-c2ccccc2)cc1,113.7%,82.1%,-11.9%,-18.8%,·,9.5%
COc1ccccc1NC(=O)C1=C(C)Nc2nc(-c3ccc(N(C)C)cc3)nn2C1c1ccncc1 (stereo unspecified),-6.0%,?,-2.4%,14.1%,?,50.1µM*
CN(CC(=O)NCc1ccccn1)S(=O)(=O)c1ccc(F)cc1,47.6%,1.1%,-23.4%,7.0%,26.4%,5.0%
